Several values for one entry are separate records, joined by “and”; a condition that tells them apart may be missing. Equal values may be shown once. Inconclusive results are not listed. Where a call stands in place of a potency, no number is given. Where a structure was tested more than once in an assay, its records may differ in their call. Activity calls are given as the source filed them. Calls follow the shape of the dose curve; as a rule, active = well fitted curve in the direction sought with a large enough effect in the repeat runs; inconclusive = weak or mixed curves; inactive = no such curve, though single readings can be large; an effect the other way counts as inactive or inconclusive.
Assay: qHTS RealTime-Glo MT Cell Viability Assay in HEK293 cells - 40 hour (AID 1224874); also: nearly all actives have a fitted effect of over 50% in size; also: potency is read from the fitted curve at half-maximal effect
Details: RealTime-Glo luminescence; max response: stronger effect = lower value
In short: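 HEK293 cells mixed with RealTime-Glo reagents (NanoLuc plus cell-permeant prosubstrate) at 600 cells/well, preincubated 5 h at 37 C/5% CO2, then given 23 nL compound in DMSO. Nonlytic luminescence from viable cells was read at 0, 8, 16, 24, 32 and 40 h.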

| Structure (SMILES) | max response | Potency |
| --- | --- | --- |
| O=[N+]([O-])c1ccc(O)c([N+](=O)[O-])c1 | -16% (inactive) | – |
| C=C(C)C(=O)OCC1CO1 (centres undefined) | 9.74% (inactive) and -15.3% (inactive) | – |
| c1ccc(P(c2ccccc2)c2ccccc2)cc1 | -31.4% (inactive) | – |
| Clc1nc(Cl)nc(Cl)n1 | 10.8% (inactive) and -11.8% (inactive) | – |
| CCC(C)(c1ccc(O)cc1)c1ccc(O)cc1 | – | 24.5 µM (active) and 43.6 µM (active) |
| Nc1cccnc1 | 2.11% (inactive) and -8.29% (inactive) | – |
| Cc1c(COC(=O)[C@@H]2[C@H](/C=C(\Cl)C(F)(F)F)C2(C)C)cccc1-c1ccccc1 | – | 19.1 µM (active) |
| CCCCCc1cc(O)cc(O)c1 | – | 24.5 µM (active) |
| CN(C)C(=O)Nc1ccc(Cl)cc1 | -3.64% (inactive) and -10.5% (inactive) | – |
| Oc1cc(Cl)ccc1Cl | -8.7% (inactive) and -0.256% (inactive) | – |
| S=C1NCCN1 | 5.45% (inactive) and 5.82% (inactive) | – |
| CC(C)(C)c1ccccc1O | -18.3% (inactive) and -0.927% (inactive) | – |
| Nc1ccncc1 | 2.45% (inactive) and 3.84% (inactive) | – |
| O=Cc1ccco1 | -0.5% (inactive) | – |
| Cc1ccc2c(c1N)C(=O)c1ccccc1C2=O | – | 9.67 µM (active) and 6.92 µM (active) |
| CCOc1cc(Oc2ccc(C(F)(F)F)cc2Cl)ccc1[N+](=O)[O-] | -24.7% (inactive) | – |

| Structure (SMILES) | max response | Potency |
| --- | --- | --- |
| ClC1C(Cl)C(Cl)C(Cl)C(Cl)C1Cl (centres undefined) | – | 54.9 µM (active) |
| CC(C)NC(C)C | 17.8% (inactive) and 3.33% (inactive) | – |
| O=C(Nc1ccc(Br)cc1)c1cc(Br)cc(Br)c1O | – | 17.3 µM (active) and 19.5 µM (active) |
| C#CCOS(=O)OC1CCCCC1Oc1ccc(C(C)(C)C)cc1 (centres undefined) | – | 7.77 µM (active) and 21.9 µM (active) |
| CC(C)=CC1C(C(=O)OCc2coc(Cc3ccccc3)c2)C1(C)C (centres undefined) | -17.8% (inactive) | – |
| Brc1ccc(Oc2cc(Br)c(Br)cc2Br)c(Br)c1 | – | 43.6 µM (active) |
| CN(C)c1ccc(C(=O)c2ccc(N(C)C)cc2)cc1 | – | 3.47 µM (active) |
| C#C[C@]1(O)CC[C@H]2[C@@H]3CCC4=CC(=O)CC[C@]4(C)[C@H]3CC[C@@]21C | -4.36% (inactive) and -16.3% (inactive) | – |
| CC(C)C(=O)OCC(C)(C)C(OC(=O)C(C)C)C(C)C (centres undefined) | -10.2% (inactive) and 4.91% (inactive) | – |
| Cc1ccc(OP(=O)(Oc2ccc(C)cc2)Oc2ccc(C)cc2)cc1 | -19.7% (inactive) | – |
| c1ccc(N=Nc2ccccc2)cc1 | -14.7% (inactive) and -11.3% (inactive) | – |
| CCOC(=S)S | 6.71% (inactive) and 5.31% (inactive) | – |
| CCOC(=O)C(C)OC(=O)c1cc(Oc2ccc(C(F)(F)F)cc2Cl)ccc1[N+](=O)[O-] (centres undefined) | -24.2% (inactive) | – |
| CC(C)(OOC(C)(C)c1ccccc1)c1ccccc1 | -13.8% (inactive) and -15.4% (inactive) | – |
| CC(C)Oc1cc(-n2nc(C(C)(C)C)oc2=O)c(Cl)cc1Cl | – | 34.7 µM (active) |
| NCc1cccnc1 | 0.404% (inactive) and -2.08% (inactive) | – |

Assay: A CellTox Green Cytotoxicity Assay to monitor cytotoxicity in HEK293 cells - 24 hour (AID 1224875); also: nearly all actives have a fitted effect of over 45% in size
Details: CellTox Green fluorescence; series mostly up to 76.8 µM
In short: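 HEK293 cells premixed with CellTox Green dye were seeded at 600 cells/well and left 5 h at 37 C/5% CO2 before pin transfer of 23 nL compound in DMSO. Fluorescence from dye bound to dead-cell DNA was read during 40 h treatment.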

| Structure (SMILES) | Potency |
| --- | --- |
| CCC(C)(c1ccc(O)cc1)c1ccc(O)cc1 | inactive |
| Oc1ccc(-c2ccccc2)cc1 | inactive |
| Oc1c(Cl)c(Cl)c(Cl)c(Cl)c1Cl | inactive |
| Cc1ccc(N)c(N)c1 | inactive |
| Cc1ccc2c(c1N)C(=O)c1ccccc1C2=O | inactive |
| C#CCOS(=O)OC1CCCCC1Oc1ccc(C(C)(C)C)cc1 (centres undefined) | inactive |
| CN(C)c1ccc(C(=O)c2ccc(N(C)C)cc2)cc1 | inactive |
| c1ccc(N=Nc2ccccc2)cc1 | inactive |
| CCOC(=O)C(C)OC(=O)c1cc(Oc2ccc(C(F)(F)F)cc2Cl)ccc1[N+](=O)[O-] (centres undefined) | inactive |

Assay: A CellTox Green Cytotoxicity Assay to monitor cytotoxicity in HepG2 cells - 16 hour (AID 1224876); also: nearly all actives have a fitted effect of over 45% in size; also: potency is read from the fitted curve at half-maximal effect
Details: CellTox Green fluorescence; series mostly up to 76.8 µM
In short: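 HepG2 cells were seeded together with the CellTox Green dye at 600 cells/well, left 5 h at 37 C/5% CO2, then given compounds in DMSO. Fluorescence from dye bound to dead-cell DNA was read repeatedly over 40 h of treatment at 37 C.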

| Structure (SMILES) | Potency |
| --- | --- |
| Nc1ccc(Cl)cc1N | inactive and 40.4 µM (active) |
| O=[N+]([O-])c1ccc(O)c([N+](=O)[O-])c1 | inactive |
| C=C(C)C(=O)OCC1CO1 (centres undefined) | inactive |
| c1ccc(P(c2ccccc2)c2ccccc2)cc1 | inactive |
| Clc1nc(Cl)nc(Cl)n1 | inactive |
| CCC(C)(c1ccc(O)cc1)c1ccc(O)cc1 | inactive |
| Nc1cccnc1 | inactive |
| Cc1c(COC(=O)[C@@H]2[C@H](/C=C(\Cl)C(F)(F)F)C2(C)C)cccc1-c1ccccc1 | inactive |
| CCCCCc1cc(O)cc(O)c1 | inactive |
| Oc1ccc(-c2ccccc2)cc1 | inactive |
| CN(C)C(=O)Nc1ccc(Cl)cc1 | inactive |
| Oc1cc(Cl)ccc1Cl | inactive |
| Oc1c(Cl)c(Cl)c(Cl)c(Cl)c1Cl | inactive |
| S=C1NCCN1 | inactive |
| Cc1ccc(N)c(N)c1 | inactive |
| CC(C)(C)c1ccccc1O | 44.2 µM (active) |
| Nc1ccncc1 | inactive |
| O=Cc1ccco1 | inactive |
| Cc1ccc2c(c1N)C(=O)c1ccccc1C2=O | inactive |

| Structure (SMILES) | Potency |
| --- | --- |
| CCOc1cc(Oc2ccc(C(F)(F)F)cc2Cl)ccc1[N+](=O)[O-] | inactive |
| ClC1C(Cl)C(Cl)C(Cl)C(Cl)C1Cl (centres undefined) | inactive |
| CC(C)NC(C)C | inactive |
| O=C(Nc1ccc(Br)cc1)c1cc(Br)cc(Br)c1O | inactive and 43.6 µM (active) |
| C#CCOS(=O)OC1CCCCC1Oc1ccc(C(C)(C)C)cc1 (centres undefined) | inactive |
| CC(C)=CC1C(C(=O)OCc2coc(Cc3ccccc3)c2)C1(C)C (centres undefined) | inactive |
| Brc1ccc(Oc2cc(Br)c(Br)cc2Br)c(Br)c1 | inactive |
| Cc1cccc(N)c1N | inactive |
| CN(C)c1ccc(C(=O)c2ccc(N(C)C)cc2)cc1 | inactive |
| C#C[C@]1(O)CC[C@H]2[C@@H]3CCC4=CC(=O)CC[C@]4(C)[C@H]3CC[C@@]21C | inactive |
| O=C(NC(=O)c1c(F)cccc1F)Nc1ccc(Cl)cc1 | inactive |
| CC(C)C(=O)OCC(C)(C)C(OC(=O)C(C)C)C(C)C (centres undefined) | inactive |
| Cc1ccc(OP(=O)(Oc2ccc(C)cc2)Oc2ccc(C)cc2)cc1 | inactive |
| c1ccc(N=Nc2ccccc2)cc1 | inactive |
| CCOC(=S)S | inactive |
| CCOC(=O)C(C)OC(=O)c1cc(Oc2ccc(C(F)(F)F)cc2Cl)ccc1[N+](=O)[O-] (centres undefined) | inactive |
| CC(C)(OOC(C)(C)c1ccccc1)c1ccccc1 | inactive |
| CC(C)Oc1cc(-n2nc(C(C)(C)C)oc2=O)c(Cl)cc1Cl | inactive |
| NCc1cccnc1 | inactive |

— PubChem BioAssay (Tox21)
